From PubChem BioAssay
A selection: hits, their analogues and other compounds. The true share with any hit is near 3.4%.
PLC-beta3 inh: PLC-beta3 (human) inhibition, primary screen; Q01970; Purified PLC-beta3, fluorogenic substrate, fluorescence; inhibition, % at 12.2 µM; 370,000 compounds, 0.18% hits; AID 720704; in the data active means inhibition above about 11%;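 further: 0% = median of compound wells on plate and 100% = full blocker control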
sPLA2-III inh: Blocks human group III sPLA2 activity | inhibition, % at 12.2 µM | Q9NZ20 | 370,000 compounds, 0.56% hits | QFRET BODIPY PC-A2 liposome hydrolysis, fluorescence | AID 743126;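 active means inhibition above mean plus 3 SD of compounds lying within the high and low control bounds, cut at about 19% in these data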;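 further: 0% = median of test compound wells and 100% = no enzyme DMSO wells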
Target sequence (Q9NZ20 whole entry, looked up): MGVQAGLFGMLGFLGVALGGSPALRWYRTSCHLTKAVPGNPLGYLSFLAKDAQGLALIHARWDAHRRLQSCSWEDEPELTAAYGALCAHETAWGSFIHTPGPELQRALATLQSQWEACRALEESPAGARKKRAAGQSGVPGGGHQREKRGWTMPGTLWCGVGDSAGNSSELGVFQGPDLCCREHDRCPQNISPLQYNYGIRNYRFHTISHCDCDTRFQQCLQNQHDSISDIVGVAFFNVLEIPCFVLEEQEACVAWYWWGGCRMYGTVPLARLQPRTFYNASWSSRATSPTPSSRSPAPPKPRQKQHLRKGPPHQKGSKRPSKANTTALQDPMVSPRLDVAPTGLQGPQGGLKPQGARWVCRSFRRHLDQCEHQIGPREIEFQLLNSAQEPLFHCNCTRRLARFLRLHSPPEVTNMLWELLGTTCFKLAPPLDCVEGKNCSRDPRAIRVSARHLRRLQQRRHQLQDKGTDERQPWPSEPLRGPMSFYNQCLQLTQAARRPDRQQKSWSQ
ADAM17 inh: inhibitors of human ADAM17; P78536; recombinant ADAM17, EDANS/DABCYL FRET peptide cleavage; inhibition, % at 6.95 µM; 370,000 compounds, 0.83% hits;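 active means inhibition above the mean of compounds lying between control limits plus 3 SD, set per campaign, cut at about 8.5% in these data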;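 further: 0% = DMSO-only wells as the low control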
proKLK7 act: activates the human kallikrein-7 zymogen | AID 652039 | activation, % at 7 µM | P49862 | 370,000 compounds, 0.9% hits | purified proKLK7, EDANS-DABCYL substrate fluorescence; 100% is mature enzyme control, 0% vehicle;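 active means activation above the mean of all tested compounds plus 3 SD, computed per campaign excluding outliers beyond control limits, cut at about 13% in these data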
Target sequence (P49862 whole entry, looked up): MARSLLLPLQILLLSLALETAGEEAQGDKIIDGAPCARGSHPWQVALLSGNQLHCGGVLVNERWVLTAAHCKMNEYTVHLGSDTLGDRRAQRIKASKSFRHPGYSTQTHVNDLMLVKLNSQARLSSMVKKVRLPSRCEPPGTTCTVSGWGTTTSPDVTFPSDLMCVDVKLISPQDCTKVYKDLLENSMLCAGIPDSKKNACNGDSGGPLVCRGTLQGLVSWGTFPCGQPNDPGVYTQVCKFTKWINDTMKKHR
PLC-gamma1 inh: blocks human PLC-gamma1 enzyme activity; purified PLC-gamma1, fluorogenic substrate, fluorescence; inhibition, % at 12.2 µM; 370,000 compounds, 0.84% hits; AID 720700; in the data active means inhibition above about 9.5%
ADAM10 inh: inhibitors of human ADAM10. O14672. recombinant ADAM10, EDANS/DABCYL FRET peptide cleavage, 3 h. inhibition, % at 7 µM. 370,000 compounds, 0.62% hits;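 active means inhibition above a per-campaign cutoff equal to the mean of compounds falling between control-based bounds plus 3 SD, cut at about 20% in these data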;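 further: 0% = DMSO wells while the 100% control is not disclosed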
sPLA2 confirm: human GIII-sPLA2 inhibition, confirmation. shares compounds with sPLA2-III inh. recombinant hGIII-sPLA2, BODIPY PC-A2 QFRET fluorescence. inhibition, % at 12.2 µM. 2,000 compounds, 34% hits;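 active means mean inhibition across triplicates above the hit cutoff set in the earlier primary screen, cut at about 19% in these data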;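 further: 0% = enzyme with DMSO and 100% = DMSO wells lacking enzyme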
535nm interf: counter-screen for HGIII-sPLA2 inhibitors: 535nm fluorescence interference; 2,000 compounds, 8.5% hits; shares compounds with sPLA2-III inh; BODIPY FL product fluorescence interference, QFRET; inhibition, % at 12.2 µM;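 active means average inhibition above the solvent-only control mean plus 3 SD, cut at about 6% in these data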;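 further: 0% = DMSO with substrate plus product and 100% = DMSO with substrate alone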
535nm interf DR: interferes with 535nm fluorescence in dose response counter-screen; shares compounds with sPLA2-III inh; BODIPY FL product fluorescence interference, cell-free; IC50, µM; 240 tested, under 10 active;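 active means IC50 at or below 10 µM; inactive means IC50 above 10 µM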
* hit, by the source's call; i = inactive; . = no result shown; ! = a repeat was not active.

SMILES | PLC-beta3 inh | sPLA2-III inh | ADAM17 inh | proKLK7 act | PLC-gamma1 inh | ADAM10 inh | sPLA2 confirm | 535nm interf | others
CO/N=C1\CCn2c1c(C)c1ccccc12 | -9.3 | 19.8* | 0.0 | -0.2 | -0.8 | -12.4 | 13.8 | -6.5
CCCCn1c(=O)nc2n(-c3ccc(OC)cc3)c3ccccc3cc-2c1=O | -12.2 | 0.8 | -2.9 | 0.6 | -10.4 | -11.8 | . | .
CN(CCO)c1cccc2c1S(=O)(=O)N(Cc1cn(Cc3ccc(Cl)cc3)nn1)Cc1ccccc1O2 | -6.5 | -6.2 | -3.2 | 1.2 | -1.7 | -3.8 | . | .
CCCNC(=O)c1ccc2c(=O)c(O)c(-c3cccc(Br)c3)[nH]c2c1 | i | 19.6* | -24.4 | -103.5 | i | -69.1 | 10.0 | -2.8
CC(C)(C)c1cc(C(=O)N/N=C/c2ccccc2O)n(-c2ccccc2)n1 | -7.3 | 27.6* | -5.3 | -1.4 | -9.3 | -4.6 | -4.0 | -18.7
Cc1ccc(C)c(N2CCN(CC3CCCCC3)CC2)c1 | 1.5 | 20.9* | -6.6 | -0.2 | 2.2 | -0.7 | 14.9 | -11.8
COc1ccc(NC(=O)c2cc(S(=O)(=O)NCC3COc4ccccc4O3)ccc2F)cc1 (configuration not stated) | 3.7 | -44.3 | 6.0 | 0.4 | 2.5 | 11.7 | . | .
Oc1c(C=C2N=c3ccccc3=N2)sc(=S)n1C1CCCCC1 | -3.6 | 20.0*! | -1.0 | 0.6 | -1.0 | 2.4 | -5.0 | -1.4
CCCCn1c(SCc2nc(N)nc(N3CCCCC3)n2)nc2c1c(=O)n(C)c(=O)n2C | -0.1 | 20.9* | -4.7 | -0.1 | -0.6 | -2.5 | 3.6 | -32.1
CCCN(CCC)C(=O)C[n+]1cccc(/C=N/O)c1 | -4.6 | 20.2* | -6.2 | -0.7 | -4.7 | -4.2 | 4.9 | -4.8
COC(=O)C1=C(C)N(Cc2ccccc2C(F)(F)F)C(=NCc2cc(OC)c(OC)c(OC)c2)NC1c1ccccc1 (configuration not stated) | 0.7 | -4.9 | 0.1 | 0.0 | -5.0 | -14.3 | . | .
CC1=NN(c2ccccc2)C(=O)/C1=C/C=C/c1ccc(N(C)C)cc1 | -0.3 | 22.9* | 4.6 | 0.1 | 4.4 | -4.1 | 43.6* | 9.7*
COc1cccc(/C=N/N=C(\N)c2nonc2N)c1O | 1.2 | 19.8* | 0.5 | 0.3 | -3.0 | 10.2 | 5.8 | -3.3
O=C(N/C(=C\c1ccccc1)C(=O)N1CCN(CCO)CC1)c1ccccc1 | -1.5 | 21.1* | -1.0 | -0.1 | -0.4 | -0.5 | 4.6 | -3.4
Cc1ccccc1C(=O)N(Cc1ccccn1)CC1CCCO1 (configuration not stated) | -0.3 | -2.4 | -0.2 | 0.2 | -1.4 | -1.9 | . | .
COc1ccc(-c2cn3cccnc3n2)cc1NC(=O)c1cccs1 | -499.9 | 16.3 | -110.1 | 3.9 | -363.5 | -380.6 | . | .
COc1cc(NC(=O)Cn2cnc3c(nc4n3CCCCC4)c2=O)cc(OC)c1OC | -3.8 | -1.4 | -3.2 | 0.1 | 4.6 | 9.7 | . | .
O=C(COCc1ccccc1)N1CCC(Oc2cccnc2)CC1 | 1.7 | -0.6 | -2.5 | 0.1 | 0.1 | -4.0 | . | .
Fc1ccc(-c2cc(-c3nnc4sc(-c5ccco5)nn34)[nH]n2)cc1 | -2.0 | -4.5 | -3.8 | -0.8 | 0.9 | -1.8 | . | .
CCC(=O)NC(c1cccs1)c1cc([N+](=O)[O-])c2cccnc2c1O (configuration not stated) | 2.9 | 18.9 | 3.0 | -0.7 | -0.7 | 15.1 | . | .
C=CCN1C(=O)/C(=C\c2ccco2)C(C(=O)OC)=C1C | -6.7 | 20.6* | -4.2 | 1.0 | -3.1 | -6.4 | 6.6 | -8.1
O=C(CN(C(=O)OCC1c2ccccc2-c2ccccc21)[C@@H](Cc1ccccc1)C(=O)O)OCc1ccc(C(=O)NCc2ccccc2)cc1 | -4.1 | -38.7 | 1.6 | 0.2 | 0.9 | 10.3 | . | .
CCCCCCCCN1C(=O)[C@@H](CC(=O)NCc2cccs2)C[C@@]2(C(=O)OC)C1=C[C@H](C(C)C)O[C@@H]2C1CC1 | -0.5 | -4.8 | -4.0 | 1.0 | -0.1 | -3.1 | . | .
C=CCN=C1NC(c2ccc(F)cc2)C(C(=O)OC)=C(C)N1C (configuration not stated) | 0.4 | 23.3* | -4.2 | -0.3 | -1.7 | -1.9 | 6.0 | -10.4
CN1CCN(CC(O)COc2ccc(C(=O)O)cc2)CC1 (configuration not stated) | 3.1 | 19.3* | -2.3 | -0.6 | -0.5 | -5.5 | 6.1 | -5.8
SMILES | PLC-beta3 inh | sPLA2-III inh | ADAM17 inh | proKLK7 act | PLC-gamma1 inh | ADAM10 inh | sPLA2 confirm | 535nm interf | others
CC1CCCCC1NC(=S)NC(=O)c1ccccc1Br (configuration not stated) | 2.5 | 3.1 | -0.5 | -0.2 | 1.3 | -1.3 | . | .
COC(=O)[C@]12C[C@H](CC(=O)NCc3ccc(OC)c(OC)c3)C(=O)N(Cc3ccc4c(c3)OCO4)C1=C[C@H](COCc1ccccc1)O[C@@H]2C | 3.7 | -10.8 | -1.5 | 1.0 | 2.3 | 3.8 | . | .
COC(=O)c1c(Sc2ccccc2)c2ccccc2n1C | -8.7 | 19.5* | 0.5 | 0.1 | -1.8 | 0.7 | 0.9 | -4.1
CCN1C(=O)/C(=C\C=C2/C=CC=CN2CC)SC1=S | -4.9 | 24.9* | -9.0 | 0.1 | -6.4 | -10.1 | 26.8* | -1.6
Cc1ccc(CSc2nnc(-c3cccs3)n2C)cc1 | 2.5 | -13.2 | -1.7 | 0.2 | 0.8 | -0.5 | . | .
CCOCCCNC(=O)C1CCN(C(=O)N(C)C)CC1 | -2.4 | 20.3* | 5.4 | 0.5 | 3.8 | -10.1 | -1.1 | -4.7
COc1ccc(CNC(=O)CCS(=O)(=O)c2cccc3nonc23)cc1 | 0.4 | 0.3 | -7.8 | 0.1 | -2.2 | -4.1 | . | .
CCCCNC(=O)N1CCCC1C(=O)Nc1cccc(OC)c1 (configuration not stated) | -3.0 | 6.2 | 0.5 | -0.2 | -0.9 | -6.1 | . | .
CCCc1n[nH]c(=S)n1Cc1ccco1 | -8.5 | 21.7* | -2.6 | -0.5 | 2.5 | -13.5 | 10.7 | -3.5
C/C(=N\NC(=S)NCCc1ccccc1)c1ccc(O)cc1O | -56.4 | 33.4* | 4.0 | -0.9 | -29.3 | -4.1 | 40.4* | 3.0 | 535nm interf DR=>122
Cc1ccc(C(=O)N2CCC(Oc3cccnc3)CC2)c(C)c1 | -1.1 | 0.7 | -2.0 | 0.1 | 0.0 | 2.0 | . | .
Cc1ccc(NC(=S)NNC(=O)c2nn(C)cc2Cl)cc1 | 0.5 | 33.5* | 6.8 | -0.1 | 3.0 | 3.8 | 44.0* | 1.9 | 535nm interf DR=>122
Cc1cc(C)c(S(=O)(=O)n2nc(C)c(Br)c2C)c(C)c1 | -6.6 | 19.3* | 0.4 | 0.2 | -1.4 | 1.5 | 3.4 | -1.5
C[C@@H]1COc2cc(Br)ccc2S(=O)(=O)N1Cc1cn(CC2CCCCC2)nn1 | 0.0 | 2.4 | -0.4 | 0.3 | 1.5 | 1.3 | . | .
Cc1ccc2c(c1)c1c3n2CCNC3CCC1 (configuration not stated) | -91.8 | 26.7* | -5.3 | 3.1 | -61.1 | -12.0 | 32.4* | -4.0 | 535nm interf DR=>122
CCCCn1c(=O)nc2n(-c3ccc(Cl)cc3)c3ccccc3cc-2c1=O | -54.7 | 24.8* | -52.3 | 0.1 | -40.6 | -143.2 | 0.0 | -7.8
